# ChEMBL document CHEMBL4513160, “CO-ADD screening of MMV (CH) - Small Polar Library”
# Among all 23,000 compounds or so, about 30 (0.1%) showed an effect of 50% or more. For the sample, strong results were picked, then their nearest neighbours and some compounds at random. Entries with a potency or affinity are not part of this list.
# Test system: Pseudomonas aeruginosa
# Conditions: Concentration 300 ug.mL-1; ASSAY_TEST Inhibition of Bacterial Growth; detection method Absorption (OD600); MEDIA CAMHB; plate type 384well; NBS; CORNING #3640; time 18 hr
row,Compound,Inhibition [%]
1,CCc1ccc(C2CNCCO2)cc1 (stereo unspecified),46.05
